Reference: PubChem BioAssay AID1049 (The Scripps Research Institute Molecular Screening Center, 2008)
The whole screen tested about 200,000 compounds, of which about 780 (0.39%) were called active. Cut-off read from the data, not from the text of the source: active = TR-FRET ratio above about 2000; inactive = the rest. This excerpt belongs to a sample that is enriched for actives.

experiment: TR-FRET signal artefacts, primary screen, artefact control for PPARgamma SRC-2 agonist project, biochemical (AID 1049); conditions: TR-FRET artefact counter-screen; at 8 µM; hits give high values

**Q.** Which TR-FRET ratio does the source give for `COc1cc(-n2c(=S)[nH]c3ccc(C)cc3c2=O)c(Cl)cc1Cl` here?
**A.** 2140 (active)

**Q.** For `Cc1ccc(C)c(NC2=NCCCS2)c1`, which TR-FRET ratio is on record?
**A.** 1500 (inactive)

**Q.** Which TR-FRET ratio does the source give for `OC1/C(=C/c2ccc(C(F)(F)F)cc2)N2CCC1CC2` (stereo not given) here?
**A.** 1710 (inactive)

**Q.** Which TR-FRET ratio does the source give for `Cc1cccc(-n2c(O)c(C=NC34CN5CN(CN(C5)C3)C4)c(=O)[nH]c2=O)c1` here?
**A.** 1640 (inactive)

**Q.** For `O=c1[nH]c(=O)n(-c2ccccc2)c(O)c1C=NC12CN3CN(CN(C3)C1)C2`, which TR-FRET ratio is on record?
**A.** 1500 (inactive)

**Q.** Which TR-FRET ratio does the source give for `CSC1=NP(=S)(SC)N(C)c2nc3n(c21)CCC3` (stereo not given) here?
**A.** 3350 (active)

**Q.** Which TR-FRET ratio does the source give for `CCCn1c(C(=O)c2ccccc2OC)nc2ccccc21` here?
**A.** 1400 (inactive)

**Q.** For `O=c1c2ccccc2nc(-c2ccccc2)n1-c1ccccn1`, which TR-FRET ratio is on record?
**A.** 1550 (inactive)

**Q.** With `CN(C)c1nc(N(C)C)nc(N(C#N)CCCl)n1` as the compound, how does the TR-FRET ratio read?
**A.** 1800 (inactive)

**Q.** Which TR-FRET ratio does the source give for `O=C(COC(=O)Cc1ccccc1)Nc1ccc(F)cc1` here?
**A.** 1600 (inactive)
